# Test results: PubChem BioAssay (NCATS)
# Several values for one entry are separate records, joined by “and”; a condition that tells them apart may be missing. Identical values can stand only once. Results filed as inconclusive are left out. Where a call stands in place of a potency, no number is given. The source holds several records for some structures; these can differ, active in one and inactive in another. Activity calls are given as the source filed them. The call rests on the fitted dose curve; in most records, active means well fitted curve in the direction sought with a large enough effect; inconclusive means small, poorly fitted or top-dose-only effect, or another doubt; inactive means no such curve, though single readings can be large; an effect the other way counts as inactive or inconclusive.
# Tests used:
# [1] = Primary qHTS for inhibitors of nuclear receptor binding SET domain protein 2 (NSD2) in an isogenic RCH-ACV NSD2 p.E1099K mutant (9B) (AID 1645876)
# [2] = Primary qHTS for inhibitors of nuclear receptor binding SET domain protein 2 (NSD2) in an RCH-ACV wild type WT cells (2C) (AID 1645877)
# Further: nearly all actives have a fitted effect of over 70% in size.
# Potency means the concentration at half of the fitted maximal effect.
Compound,Potency [1],Potency [2]
CC(COc1ccccc1)N(CCCl)Cc1ccccc1 (stereo unspecified),inactive,inactive
Clc1ccc2c(c1)C(N1CCNCC1)=Nc1ccccc1O2,inactive,inactive
CC[N+](CC)(CC)CCOc1cccc(OCC[N+](CC)(CC)CC)c1OCC[N+](CC)(CC)CC,inactive,inactive
C[C@H]1c2cccc(O)c2C(O)=C2C(=O)[C@]3(O)C(O)=C(C(N)=O)C(=O)[C@@H](N(C)C)[C@@H]3[C@@H](O)[C@@H]21,23.5 µM (active),9.34 µM (active)
CCC1(c2ccccc2)C(=O)NCNC1=O,inactive,inactive
CC#C[C@]1(O)CC[C@H]2[C@@H]3CCC4=CC(=O)CCC4=C3[C@@H](c3ccc(N(C)C)cc3)C[C@@]21C,23.5 µM (active),
Cc1cn([C@H]2C[C@H](N=[N+]=[N-])[C@@H](CO)O2)c(=O)[nH]c1=O,inactive,
CN(C)CCOC(c1ccccc1)c1ccccc1,inactive,inactive
CC(C)NCC(O)c1ccc(O)c(O)c1 (stereo unspecified),inactive,
NS(=O)(=O)c1cc2c(cc1Cl)NCNS2(=O)=O,inactive,inactive
N[C@@H](Cc1c[nH]c2ccc(O)cc12)C(=O)O,inactive,inactive
Nc1nc2c(ncn2COC(CO)CO)c(=O)[nH]1,inactive,inactive
COc1cc2nc(N(C)CCCNC(=O)C3CCCO3)nc(N)c2cc1OC (stereo unspecified),inactive,inactive
CN1CCC(=C2c3ccccc3CC(=O)c3sccc32)CC1,inactive,
CC(C)Cc1ccc(C(C)C(=O)O)cc1 (stereo unspecified),inactive,inactive
CCN1CCCC1CNC(=O)c1cc(S(=O)(=O)CC)c(N)cc1OC (stereo unspecified),inactive,inactive
CN1CCC(=C2c3ccccc3C=Cc3ccccc32)CC1,23.5 µM (active),18.6 µM (active)
O=C(c1ccc(OCCN2CCCCC2)cc1)c1c(-c2ccc(O)cc2)sc2cc(O)ccc12,21.1 µM (active) and 23.5 µM (active) and 20.6 µM (active),13.3 µM (active) and 18.6 µM (active) and 18.4 µM (active)
Cc1cn([C@H]2C=C[C@@H](CO)O2)c(=O)[nH]c1=O,inactive,inactive
O=c1[nH]cc(F)c(=O)[nH]1,13.2 µM (active),23.7 µM (active) and 14.8 µM (active)
CC12CC3CC(C)(C1)CC(N)(C3)C2,inactive,
NC(CO)C(=O)NNCc1ccc(O)c(O)c1O (stereo unspecified),26.3 µM (active),
COc1ccc2[nH]cc(CCNC(C)=O)c2c1,inactive,inactive

Compound,Potency [1],Potency [2]
CN(CCOc1ccc(NS(C)(=O)=O)cc1)CCc1ccc(NS(C)(=O)=O)cc1,inactive,inactive
COc1ccc(C2CNC(=O)C2)cc1OC1CCCC1 (stereo unspecified),inactive,inactive
CCOC(=O)C(C)(C)Oc1ccc(Cl)cc1,inactive,inactive
CN(Cc1cnc2nc(N)nc(N)c2n1)c1ccc(C(=O)N[C@@H](CCC(=O)O)C(=O)O)cc1,9.4 nM (active) and 148 nM (active),9.4 nM (active) and 148 nM (active)
CN(C)c1nc(N(C)C)nc(N(C)C)n1,inactive,inactive
O=C(C1CCCCC1)N1CC(=O)N2CCc3ccccc3C2C1 (stereo unspecified),inactive,inactive
CCOC(=O)c1ncn2c1CN(C)C(=O)c1cc(F)ccc1-2,inactive,inactive
CC(=O)OCC(CCn1cnc2cnc(N)nc21)COC(C)=O,inactive,inactive
Cc1cc(C(C)(C)C)cc(C)c1CC1=NCCN1,inactive and 20.9 µM (active),inactive and 18.6 µM (active)
O=C1c2c(O)ccc(O)c2C(=O)c2c(NCCNCCO)ccc(NCCNCCO)c21,0.186 µM (active),0.132 µM (active)
COc1cc2c(c(OC)c1OC)-c1ccc(OC)c(=O)cc1[C@@H](NC(C)=O)CC2,33.5 nM (active) and 33.2 nM (active),15 nM (active) and 26.3 nM (active)
COc1cc2nc(N3CCN(C(=O)c4ccco4)CC3)nc(N)c2cc1OC,13 µM (active),13 µM (active)
O=c1c(-c2ccc(O)cc2)coc2cc(O)cc(O)c12,11.9 µM (active) and 13.5 µM (active),11.9 µM (active) and 10.8 µM (active)
NCCCCCC(=O)O,inactive,inactive
CCC1(C)CC(=O)NC1=O (stereo unspecified),inactive,inactive
CC1COc2c(N3CCN(C)CC3)c(F)cc3c(=O)c(C(=O)O)cn1c23 (stereo unspecified),inactive,inactive
Clc1ccc(C(c2ccccc2Cl)C(Cl)Cl)cc1 (stereo unspecified),inactive,inactive
CC(C)NCC(O)COc1ccc(CCOCC2CC2)cc1 (stereo unspecified),inactive,inactive
CCCNCC(O)COc1ccccc1C(=O)CCc1ccccc1 (stereo unspecified),18.6 µM (active),15 µM (active) and 16.6 µM (active)
O=C1N(c2ccccc2)c2ccccc2C1(Cc1ccncc1)Cc1ccncc1,inactive,inactive
COc1nc(C)nc(Cl)c1NC1=NCCN1,inactive,inactive
COc1ccccc1OCC(O)CN1CCN(CC(=O)Nc2c(C)cccc2C)CC1 (stereo unspecified),inactive,inactive
Nc1c2c(nc3ccccc13)CCCC2,inactive,inactive
